Measurements published in PubChem BioAssay AID1159580 (chemical genetic matrix, 2015).
Values joined by “and” are separate entries in the source; they are usually repeats but may differ in a detail not shown here. Identical values can stand only once. In all, about 5,500 compounds went through this assay and about 2,000 (36%) were called active. About 18% were inconclusive and are not listed. Cut-off read from the data, not from the text of the source: active = normalized growth mostly below about 0.91 (no sharp cut-off); inconclusive = no clear call, values can overlap the other calls; inactive = mostly above about 0.92. Some of the results follow.

Experiment: chemical genetic growth profiling, strain panel (AID 1159580);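 note: tested at 20 µM; growth read once vehicle control cultures reached saturation at 30 °C; 1 = growth at the plate median or of vehicle wells; lower values mean less growth of the strain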
Settings: S. cerevisiae deletion strains, growth OD

Measured: normalized growth

O=C1OC(=O)C2C3CCC(O3)C12 (stereo not given)
1 (inactive) and 0.875 (active): locus YJL095W, strain BCK1, stronger effect = lower value
inactive: locus YAL013W, strain DEP1, stronger effect = lower value 1.03 | locus YAL021C, strain ccr4, stronger effect = lower value 1.02 | locus YAL026C, strain drs2, stronger effect = lower value 1.02 | locus YAL030W, strain snc1, stronger effect = lower value 1.03 | locus YAL040C, strain CLN3, stronger effect = lower value 1 | locus YBL061C, strain skt5, stronger effect = lower value 1.01 | locus YBR009C, strain hhf1, stronger effect = lower value 1 | locus YBR021W, strain FUR4, stronger effect = lower value 0.947 | locus YBR023C, strain chs3, stronger effect = lower value 1.02 | locus YBR171W, strain sec66, stronger effect = lower value 1.02 | locus YBR229C, strain ROT2, stronger effect = lower value 1 | locus YBR231C, strain swc5, stronger effect = lower value 1 | locus YBR279W, strain paf1, stronger effect = lower value 1 | locus YCL011C, strain gbp2, stronger effect = lower value 1.01 | locus YCL016C, strain dcc1, stronger effect = lower value 1.03 | locus YCL029C, strain bik1, stronger effect = lower value 0.966 | locus YCL061C, strain MRC1 (second series), stronger effect = lower value 1 | locus YCL069W, strain vba3, stronger effect = lower value 0.994 | locus YCR088W, strain abp1, stronger effect = lower value 1.01 | locus YDL005C, strain med2, stronger effect = lower value 1.01 | locus YDL035C, strain GPR1, stronger effect = lower value 1.01 | locus YDL040C, strain nat1, stronger effect = lower value 1 | locus YDL074C, strain BRE1, stronger effect = lower value 1.01 | locus YDL101C, strain DUN1, stronger effect = lower value 1.01 | locus YDL134C, strain PPH21, stronger effect = lower value 1.02 | locus YDL185W, strain tfp1, stronger effect = lower value 0.937 | locus YDL192W, strain arf1, stronger effect = lower value 0.977 | locus YDR001C, strain nth1, stronger effect = lower value 1 | locus YDR069C, strain doa4, stronger effect = lower value 1.01 | locus YDR101C, strain arx1, stronger effect = lower value 0.982 | locus YDR137W, strain rgp1, stronger effect = lower value 1.06 | locus YDR150W, strain NUM1, stronger effect = lower value 1.03 and 1 | locus YDR159W, strain sac3, stronger effect = lower value 0.98 | locus YDR162C, strain NBP2, stronger effect = lower value 0.987 | locus YDR195W, strain ref2 0.975 | locus YDR297W, strain sur2, stronger effect = lower value 0.998 | locus YDR318W, strain mcm21, stronger effect = lower value 0.981 | locus YDR334W, strain swr1, stronger effect = lower value 0.992 | locus YDR335W, strain msn5, stronger effect = lower value 1.02 | locus YDR363W, strain ESC2, stronger effect = lower value 1.03 | locus YDR388W, stronger effect = lower value 0.956 | locus YDR392W, strain spt3, stronger effect = lower value 1.09 | locus YDR502C, strain sam2, stronger effect = lower value 0.966 | locus YEL003W, strain gim4, stronger effect = lower value 1.01 | locus YEL037C, strain rad23, stronger effect = lower value 1.02 | locus YEL061C, strain CIN8 (second series), stronger effect = lower value 1 | locus YEL061C, strain CIN8, stronger effect = lower value 1.02 | locus YER002W, strain NOP16, stronger effect = lower value 1.02 | locus YER015W, strain faa2, stronger effect = lower value 1.01 | locus YER016W, strain bim1, stronger effect = lower value 1.01 | locus YER110C, stronger effect = lower value 0.97 | locus YER111C, strain swi4, stronger effect = lower value 1.02 | locus YER155C, strain BEM2 (second series), stronger effect = lower value 1.02 | locus YER155C, strain BEM2, stronger effect = lower value 1.02 | locus YER167W, strain BCK2, stronger effect = lower value 1 | locus YFR010W, strain ubp6, stronger effect = lower value 0.967 | locus YGL078C, strain dbp3, stronger effect = lower value 0.98 | locus YGL086W, strain mad1, stronger effect = lower value 0.995 | locus YGL167C, strain pmr1, stronger effect = lower value 1.01 | locus YGL173C, strain kem1, stronger effect = lower value 1 | locus YGL227W, strain vid30, stronger effect = lower value 0.996 | locus YGL240W, strain doc1, stronger effect = lower value 0.981 | locus YGL248W, strain PDE1, stronger effect = lower value 1.01 | locus YGL253W, strain hxk2, stronger effect = lower value 1.03 | locus YGR078C, strain PAC10, stronger effect = lower value 1.03 | locus YGR135W, strain pre9, stronger effect = lower value 0.967 | locus YGR229C, strain SMI1, stronger effect = lower value 1.02 | locus YGR252W, strain gcn5, stronger effect = lower value 0.982 | locus YHR013C, strain ard1, stronger effect = lower value 1.05 | locus YHR027C, strain rpn1, stronger effect = lower value 1.04 | locus YHR030C, strain SLT2, stronger effect = lower value 1.01 and 0.877 | locus YHR079C, strain IRE1 (second series), stronger effect = lower value 0.98 | locus YHR079C, strain IRE1, stronger effect = lower value 0.919 | locus YHR094C, strain hxt1, stronger effect = lower value 0.98 | locus YHR129C, strain ARP1, stronger effect = lower value 1.03 | locus YHR142W, strain chs7, stronger effect = lower value 1.04 | locus YHR200W, strain rpn10, stronger effect = lower value 0.977 | locus YIL066C, strain RNR3, stronger effect = lower value 1.02 | locus YIL073C, strain SPO22, stronger effect = lower value 1.02 | locus YIL125W, strain kgd1, stronger effect = lower value 0.973 | locus YIR030C, strain dcg1, stronger effect = lower value 0.985 | locus YJL092W, strain hpr5, stronger effect = lower value 1.01 | locus YJL095W, strain BCK1 (second series), stronger effect = lower value 1.01 | locus YJL115W, strain asf1, stronger effect = lower value 1 | locus YJL129C, strain trk1, stronger effect = lower value 1.03 | locus YJL134W, strain LCB3, stronger effect = lower value 1.01 | locus YJL154C, strain vps35, stronger effect = lower value 0.999 | locus YJL164C, strain tpk1, stronger effect = lower value 1 | locus YJL166W, strain qcr8, stronger effect = lower value 0.99 | locus YJL168C, strain set2, stronger effect = lower value 0.984 | locus YJL187C, strain SWE1 (second series), stronger effect = lower value 1.01 | locus YJR043C, strain POL32, stronger effect = lower value 1 | locus YJR066W, strain TOR1, stronger effect = lower value 0.872 | locus YJR075W, strain HOC1, stronger effect = lower value 1.02
